# Bioassay records (PubChem)
# Most compounds without a hit are left out; they make up all but 19% or so of the library.
# HT1080-NT tox = qHTS for induction of synthetic lethality in tumor cells producing 2HG: qHTS for the HT-1080-NT fibrosarcoma cell line. Potency, µM (highest dose often 46.1 µM), hits mostly cytotoxic. AID 686970, 2013. 1.6% of 360,000 active. HT-1080-NT fibrosarcoma viability, CellTiter-Glo ATP luminescence, 48 h;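 further: NT is the 2HG producing partner of a matched IDH1 knockdown line; nearly all actives have a fitted effect of over 55% in size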
#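 Toxicity toward the 2HG-producing NT line was scored as %Activity, normalised to DMSO and no-cell wells, from CellTiter-Glo luminescence after 48 hours' treatment.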
# HT1080 IDH1KD tx = qHTS for induction of synthetic lethality in tumor cells producing 2HG: qHTS for the HT-1080-IDH1KD cell line; HT-1080 IDH1 knockdown viability, ATP luminescence, 48 h; Potency, µM (titrated, usually from 46.1 µM), actives largely listed as cytotoxic; 2% of 360,000 active
#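 CellTiter-Glo luminescence after 48 h compound exposure at 37 degrees C of IDH1-knockdown HT-1080 cells in 5% FBS RPMI. %Activity scaled between DMSO wells and cell-free media wells, with curves fitted and assigned curve classes.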
# TDP1 cell noCPT = qHTS for Inhibitors of human tyrosyl-DNA phosphodiesterase 1 (TDP1): qHTS in cells in absence of CPT; DT40 Tdp1-/- hTDP1 cells, no CPT, ATP luminescence, 48 h; Potency, µM (highest dose often 46.2 µM), hits mostly inhibitors; 15% of 420,000 active; further: nearly all actives have a fitted effect of over 55% in size
#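 No-CPT arm: Tdp1-/-;hTDP1 DT40 cells (400/well) plus compounds, incubated ≥48 hr at 37 °C. Readout CellTiter-Glo luminescence.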
# IL1B secr inh = qHTS for Inhibitors of Inflammasome Signaling: IL-1-beta AlphaLISA Primary Screen | activity change, % at 57.5 µM | 4.7% of 360,000 active | THP-1 LPS/ATP IL-1B secretion, AlphaLISA, 16 h; hits give low values; in the data active means activity change below about -50%; inconclusive means mostly about -30% to -49%
#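 THP-1 cells pretreated 1 hr with compounds (up to 57.5 uM final), then stimulated with LPS (250 ng/mL final) plus ATP (1.25 mM final); secreted IL-1B measured by AlphaLISA after 16 hr, decreased signal indicating inhibition.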
# TDP1 cell CPT = qHTS for Inhibitors of human tyrosyl-DNA phosphodiesterase 1 (TDP1): qHTS in cells in presence of CPT | chicken DT40 Tdp1-/-;hTDP1 cells + 20 nM CPT, ATP luminescence, 48 h | Potency, µM (doses to about 46.2 µM), usual class: inhibitors | 12% of 420,000 active | AID 686979, 2013; further: nearly all actives have a fitted effect of over 55% in size
#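 Chicken DT40 Tdp1-/- cells stably complemented with human TDP1 were seeded at 400 cells/well in medium containing 20 nM camptothecin, exposed to pin-transferred compounds, and grown at 37 °C for at least 48 hr. Viability was read as ATP luminescence.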
# Numbers stand for hits; . = inactive; ? = inconclusive; / = not tested or not shown; ! = not confirmed by another sample; [ ] = remark or other dose. Unless noted, the call rests on the fitted dose curve; in most records, active means well fitted curve in the direction sought with a large enough effect; inconclusive means small, poorly fitted or top-dose-only effect, or another doubt; inactive means no such curve, though single readings can be large; an effect the other way counts as inactive or inconclusive.
SMILES,HT1080-NT tox,HT1080 IDH1KD tx,TDP1 cell noCPT,IL1B secr inh,TDP1 cell CPT
C/C(=N/NC(=O)c1cccs1)c1c(C)[nH]n(-c2nc3ccccc3s2)c1=O,2.3µM,2.6µM,2.3µM,.,3.7µM
CCCCCCCCCCC[C@@H](C[C@@H]1OC(=O)[C@H]1CCCCCC)OC(=O)[C@H](CC(C)C)NC=O,.,.,18.4µM,.,?
O=C(C[n+]1csc2ccccc21)c1ccc(O)c(O)c1,/,/,16µM,/,?
CC(=C(CCOC(=O)C(C)C)SSC(CCOC(=O)C(C)C)=C(C)N(C=O)Cc1cnc(C)nc1N)N(C=O)Cc1cnc(C)nc1N,/,/,.,/,.
O=C(CCN1CCN(c2ccc([N+](=O)[O-])cc2)CC1)c1ccc(Cl)cc1,.,.,4.6µM,.,3.7µM
CCCCN1C2CCCC1CC(NC(=O)c1cccc(Cl)c1)C2 (stereo unspecified),.,.,23µM,.,?
Cc1ccc(S(=O)(=O)N2CCCCC2)cc1NC(=O)CNC(C)c1ccc(Cl)c(Cl)c1 (stereo unspecified),?,.,13µM,-63,15µM
COc1ccc(C(c2nnnn2CC2CCCO2)N2CCC(C(N)=O)CC2)cc1 (stereo unspecified),.,.,.,.,.
CCOC(=O)c1cnc2c(c(C)nn2C)c1Oc1cc(Cl)cc(Cl)c1,.,.,?,.,?
COc1cc(/C=C/C(=O)O)cc(OC)c1O,.,.,.,.,.
CCCN1CCN(C(=O)C(C)n2nc(C)c3sc4ccccc4c3c2=O)CC1 (stereo unspecified),.,.,18µM,.,?
O=C(COC(=O)C1(c2ccc(F)cc2)CCCC1)NCc1ccco1,.,.,.,.,.
COc1ccc(-n2c(=O)[nH]c3cc(C(=O)NCCc4ccccc4)ccc3c2=O)cc1OC,.,.,18µM!,.,?
CS(=O)(=O)N(CC(=O)N1CCCC1)Cc1ccc(Cl)cc1,.,.,.,.,.
Cc1cc(O)c(C(C)C)cc1N=Cc1ccc([N+](=O)[O-])cc1,.,.,16µM,.,7.3µM
CN(C)CCNC(=O)/C(=C/c1ccc(-c2ccc(Cl)cc2Cl)o1)NC(=O)c1ccccc1,?,20.6µM,?,-67.2,?
CCOCCCNC(=O)c1cc2c(=O)[nH]c3ccccc3c2s1,?,.,.,?,.
CC(C)(CNC(=O)c1cccc(S(=O)(=O)Nc2ccc(SC(F)F)cc2)c1)N1CCOCC1,.,.,.,.,?
CCOC(=O)C1(CC2CC2)CCN(Cc2ccc(OC)cc2F)CC1,.,.,?,-54,.
O=C(O)/C=C/C=C/c1ccccc1,/,/,.,/,.
Cc1cccc(NS(=O)(=O)c2ccc(C(=O)N3CCCC3)cc2)c1C,.,.,14.6µM,.,.
COc1cc(NC(=O)c2cccs2)c(C(=O)OCC(=O)c2cc(C)n(-c3ccccc3)c2C)cc1OC,.,.,21µM,.,?
CCOC(=O)c1cc2sccc2n1CC(=O)O,.,?,.,.,.
CCOC(=O)c1c(NC(=O)c2cc(OC)c(OC)c(OC)c2)sc2c1CCCC2,/,/,.,/,.
Cc1cc(NC(=O)c2ccccc2F)on1,.,.,.,.,13µM
SMILES,HT1080-NT tox,HT1080 IDH1KD tx,TDP1 cell noCPT,IL1B secr inh,TDP1 cell CPT
Cc1ccc(C)c(Cn2c(=O)cc(C(F)(F)F)c3c(C)nn(C)c32)c1,/,/,.,/,.
Cc1ccc(C)c(S(=O)(=O)Nc2ccc(O)c3ccccc23)c1,.,.,15µM,.,13µM
CCCCNC(=O)c1c(C)oc2ncn(CC(C)C)c(=O)c12,/,/,?,/,.
COc1ccccc1OCCSc1nc2ccccc2c(=O)[nH]1,.,.,?,.,?
Clc1ccccc1-c1ccc(CN2CCN(c3ccccc3)CC2)o1,.,.,.,.,.
CCCCCCCCCCCCCCCC[n+]1ccc(C)cc1,/,/,0.5µM,/,0.89µM
COc1cc(C2C(C#N)=C(N)N(c3ccc(F)cc3)C3=C2S(=O)(=O)CC3)ccc1O (stereo unspecified),.,.,?,.,13µM
Nn1cnnc1N/N=C/c1ccccc1C(F)(F)F,.,.,.,.,.
O=C(NCc1nc2ccccc2[nH]1)C1=C[C@H](C2CCCCC2)C[C@H](OCCCCO)O1,.,.,16µM,.,23µM
O=C(Nc1ccccc1F)c1nc(S(=O)(=O)Cc2ccccc2F)ncc1Cl,/,/,0.92µM,/,1.3µM
Cc1cc(C)n(-c2nc3cc(Cl)c(Cl)cc3nc2Nc2c(C)cccc2C)n1,/,/,.,/,.
CCc1nc(NCC2CC2)c2nnn(Cc3ccccc3)c2n1,.,.,?,.,?
C[C@@H]1CN([C@H](C)CO)C(=O)c2cc(C#Cc3ccccc3F)cnc2O[C@@H]1CN(C)S(=O)(=O)c1ccccc1F,.,.,.,.,.
CN1CCN(c2nc(-c3ccc(Cl)cc3)nc3ccccc23)CC1,.,.,16µM,-89,?
CCOc1nc(Nc2ccc(OC)c(Cl)c2)nc(N2CCN(c3ccc(OC)cc3)CC2)n1,.,.,23µM,?,18µM
O=C(O)c1c(C(=O)O)c2ccccc2[nH]c1=O,/,/,.[9.04 µM],/,.[9.04 µM]
Cc1cc(Nc2ccc(O)cc2)ccc1N,/,/,3.2µM,/,5µM
COc1ccc(NC(=O)N(C)C[C@H]2OCc3cn(nn3)CCCC(=O)N([C@@H](C)CO)C[C@@H]2C)cc1,.,.,.,.,.
O=C(Nc1ccccc1)N1CCCC(c2nc(-c3cccs3)no2)C1 (stereo unspecified),.,.,?,.,.
Cc1onc(-c2ccccc2Cl)c1C(=O)N/N=C(\N)COc1ccc(Cl)cc1,.,?,13µM,.,23µM
O=C1c2sc3nc4n(c(=O)c3c2CCC1Br)CCCCC4 (stereo unspecified),.,.,2.9µM,-93,3.3µM
O=C(CCN1C(=O)/C(=C\c2ccccc2)SC1=S)NCCCN1CCOCC1,.,.,?,.,?
Cc1ccccc1Cc1c(C)nc2c(-c3ccccc3)c(C)[nH]n2c1=O,/,/,21µM,/,?
O=C(c1cccc(F)c1)N1CCC2(CC1)CN(c1ccccc1)C2,/,/,16µM,/,7.3µM
O=C(CSc1cn[nH]n1)Nc1ccccc1C(=O)O,.,.,.,.,.
C[C@H](NC(=O)N1CCn2c1nc1ccccc12)C(=O)N1CCCCC1,.,.,?,.,16µM
c1ccc(CCCNc2ncnc3nc[nH]c23)cc1,.,.,20.6µM,.,?
C[C@H](CO)N1C[C@H](C)[C@@H](CN(C)Cc2ccncc2)OCc2cnnn2CCCC1=O,?,.,.,.,.
COc1ccc(S(=O)(=O)N2CCC(C(=O)NCc3cccnc3)CC2)cc1Cl,.,.,.,.,.
